Experimental data published in article PMC5540273 (PLoS ONE, 2017).

What was measured:
Settings in all cases: concentration: 1 μM, replicates: in singlicate; n = 1
[1] = test system: ERN1
[2] = test system: T1, FAK
T1 construct: gene PTK2

[3] = test system: FER
[4] = test system: FES
[5] = test system: FGFR1
[6] = test system: FGFR2
[7] = test system: FGFR3
[8] = test system: FGFR4
[9] = test system: FGR
[10] = test system: FLT1
[11] = test system: FLT3-autoinhibited
[12] = test system: FLT3
[13] = test system: FLT4
[14] = test system: FRK
[15] = test system: FYN
[16] = test system: GAK
[17] = test system: T2, GCN2(Kin.Dom.2,S808G)
T2 construct: gene EIF2AK4

[18] = test system: GRK1
[19] = test system: T3, GRK2
T3 construct: gene ADRBK1

[20] = test system: T4, GRK3
T4 construct: gene ADRBK2
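Note: KINOMEscan kinase panel screen.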

| SMILES | %Inh [1] [%] | %Inh [2] [%] | %Inh [3] [%] | %Inh [4] [%] | %Inh [5] [%] | %Inh [6] [%] | %Inh [7] [%] | %Inh [8] [%] | %Inh [9] [%] | %Inh [10] [%] | %Inh [11] [%] | %Inh [12] [%] | %Inh [13] [%] | %Inh [14] [%] | %Inh [15] [%] | %Inh [16] [%] | %Inh [17] [%] | %Inh [18] [%] | %Inh [19] [%] | %Inh [20] [%] |
| --- | --- | --- | --- | --- | --- | --- | --- | --- | --- | --- | --- | --- | --- | --- | --- | --- | --- | --- | --- | --- |
| Cc1cccc(Cn2ccn3c(=O)cc(N4CCOCC4)nc23)c1 [GSK2297542] | 16 | 0 | 30 | 10 | 0 | 16 | 16 | 10 | 32 | 20 | 2 | 11 | 0 | 7 | 21 | 20 | 6 | 0 | 0 | 16 |
| Fc1ccc(-c2ncn(CCCN3CCOCC3)c2-c2ccccn2)cc1 [SB-211742] | 0 | 29 | 0 | 10 | 0 | 0 | 0 | 0 | 27 | 23 | 0 | 20 | 0 | 6 | 0 | 6 | 0 | 0 | 2 | 0 |
| NS(=O)(=O)c1cccc(-c2ccc3ncc(N4CCOCC4)nc3c2)c1 [GSK1535721] | 2 | 0 | 3 | 6 | 0 | 0 | 22 | 15 | 27 | 13 | 12 | 0 | 12 | 11 | 16 | 15 | 0 | 3 | 0 | 30 |
| O=c1cc(N2CCOCC2)nc2n(Cc3cccc(F)c3)ccn12 [GSK2297430] | 0 | 0 | 24 | 9 | 6 | 0 | 14 | 1 | 32 | 42 | 0 | 24 | 9 | 8 | 1 | 14 | 0 | 0 | 0 | 0 |
| c1ccc(-c2cc(-c3c[nH]nc3-c3ccccn3)ccn2)cc1 [GW576604] | 0 | 6 | 13 | 0 | 0 | 0 | 0 | 67 | 9 | 46 | 0 | 0 | 0 | 0 | 20 | 78 | 1 | 0 | 0 | 17 |
| CCc1ccnc(/C=C/c2n[nH]c3cc(Sc4ccccc4C(=O)NC)ccc23)c1 | 0 | 14 | 0 | 0 | 84 | 87 | 83 | 11 | 86 | 100 | 7 | 19 | 99.9 | 17 | 0 | 0 | 18 | 2 | 18 | 7 |
| Fc1ccc(-c2nn3c(OCC(F)(F)F)cccc3c2-c2ccncc2)cc1 [GW514784] | 0 | 0 | 13 | 7 | 0 | 0 | 0 | 0 | 18 | 35 | 0 | 4 | 0 | 5 | 0 | 85 | 0 | 0 | 0 | 45 |
| COC(=O)Nc1nc2cc(Oc3ccc(NC(=O)Nc4cc(F)ccc4F)cc3)ccc2[nH]1.Cl [GW701424] | 0 | 0 | 0 | 0 | 0 | 0 | 19 | 6 | 9 | 99 | 14 | 99.2 | 85 | 20 | 0 | 0 | 0 | 11 | 0 | 50 |
| COCCNC(=O)c1ccc(-c2cc(C(=O)NC3CC3)cc(F)c2C)cc1 [GW868318] | 38 | 3 | 1 | 32 | 17 | 3 | 7 | 3 | 32 | 7 | 0 | 15 | 5 | 32 | 2 | 0 | 12 | 32 | 0 | 18 |
